Our source for the outcome values is PubChem BioAssay AID2563 (Broad Institute, 2010).

Screen size: about 290,000 compounds; about 800 (0.28%) were called active.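 How the source made its calls: active means fall in fluorescence gain of 50% or more versus controls, with final raw signal at or below 3038400; inconclusive means same 50% fall but final raw signal above 3038400; inactive means fall in fluorescence gain under 50%.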 The sample as a whole holds a higher share of actives than the screen did.

The target in this assay is CAAX prenyl protease 2 (Saccharomyces cerevisiae (strain ATCC 204508 / S288c)) (UniProt Q03530). As to the kind of experiment: blockers of Rce1 CaaX peptide cleavage – biochemical, fluorescence, cell-free homogeneous, primary screen (AID 2563). The settings on record: yeast membranes, quenched prenylated peptide cleavage fluorescence.
Sequence of CAAX prenyl protease 2 (Saccharomyces cerevisiae (strain ATCC 204508 / S288c)) (Q03530 whole entry, looked up): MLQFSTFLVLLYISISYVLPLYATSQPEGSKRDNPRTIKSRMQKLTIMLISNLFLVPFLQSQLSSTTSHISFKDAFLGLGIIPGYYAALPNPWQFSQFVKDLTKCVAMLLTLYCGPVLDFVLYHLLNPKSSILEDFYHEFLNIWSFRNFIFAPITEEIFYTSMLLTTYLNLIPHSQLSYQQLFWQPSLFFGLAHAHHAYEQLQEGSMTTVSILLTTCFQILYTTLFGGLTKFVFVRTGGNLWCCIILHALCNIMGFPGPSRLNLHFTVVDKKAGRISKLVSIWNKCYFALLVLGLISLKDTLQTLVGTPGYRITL
As for `CC(C)CN(C(=O)COC(=O)c1ccc2ccccc2c1)c1c(N)n(Cc2ccccc2)c(=O)[nH]c1=O`, the compound was called inactive. For the compound `COc1ccc(NS(=O)(=O)c2ccc(C)c(C(=O)NCC(c3cccs3)N3CCOCC3)c2)cc1` (configuration not stated), the call was inactive. Under `CC(=O)NN1C(=O)c2ccccc2NC1c1ccccc1` (configuration not stated) stands “active”; under `CCOC(=O)NN1C(=O)c2ccccc2NC1c1cccc(O)c1` (configuration not stated), “inactive”; under `CN(C)c1ccc(C2Nc3ccccc3C(=O)N2NS(=O)(=O)c2ccccc2)cc1` (configuration not stated), “inactive”. Regarding `COCCn1c(SC(C)C(=O)NC2CC2)nnc1-c1cccc(C)c1` (configuration not stated), the outcome was inactive. Under `CC(C)(C)S(=O)(=O)c1ccccc1-c1noc(-c2ccccc2)c1C(N)=O` stands “inactive”; under `CCn1c(SC(C)C(=O)Nc2ccc(N3CCOCC3)cc2)nnc1-c1ccco1` (configuration not stated), “inactive”; under `Cc1ccc(C(=O)N/N=C/c2cccc3ccccc23)cn1`, “inactive”. With `CCCCCN(C(=O)CCC(=O)OCC(=O)NC1CCC(C)CC1)c1c(N)n(CCCC)c(=O)[nH]c1=O` (configuration not stated), the result was inactive. Under `COc1ccc(C)cc1S(=O)(=O)Nc1cc2c3c(c1)CCC(=O)N3CCC2` stands “inactive”. Under `CCCc1cc(=O)[nH]c(SCC(=O)c2c(N)n(CC(C)C)c(=O)n(C)c2=O)n1` stands “inactive”; under `O=C(CN1C(=O)NC2(CCCC2)C1=O)OCCOc1ccc(F)cc1`, “inactive”; under `CCN1CCN(c2ccc(S(=O)(=O)N3CCCCC3)cc2NC(=O)c2cccc(NC(C)=O)c2)CC1`, “inactive”. As for `Cc1onc(-c2ccccc2Cl)c1C(=O)N(Cc1ccc(N(C)C)cc1)C(C)C`, the outcome was inactive. Under `CCc1noc(C)c1C(=O)Nc1nc2ccc(OC)cc2s1` stands “inactive”; under `COC(C[C@@H](O)C[C@@H](O)[C@H](C)OCc1ccccc1)OC`, “inactive”; under `COC(C[C@@H](O)C[C@H](O)[C@H](C)OCc1ccccc1)OC`, “active”. For `COC(C[C@H](O)CC(=O)[C@@H](C)OCc1ccccc1)OC` the value was “inactive”; for `Cc1ccc2nnn(Cc3cccc(C(C)(C)C)c3O)c2c1`, “inactive”. Under `Cc1ccc2nc(NC(=O)CSc3nc(=O)n(CCCN(C)C)c4c3CCC4)sc2c1` stands “inactive”; under `O=C(NCC(=O)N1CCCC(C(F)(F)F)C1)c1ccccc1F` (configuration not stated), “inactive”; under `Cc1nc(N2CCN(c3ccccn3)CC2)c2c(C)c(C(=O)Nc3ccc(F)c(Cl)c3)sc2n1`, “inactive”. In the case of `Cc1nc(N2CCOCC2)c2c(C)c(C(=O)Nc3ccc(C(F)(F)F)cc3)sc2n1`, the result was active. Under `Cc1nc(N2CCN(c3ccccn3)CC2)c2c(C)c(C(=O)Nc3ccc(F)cc3)sc2n1` stands “inactive”; under `Cc1c(C)n2c(SCC(=O)N3CCCC3)nnc2[nH]c1=O`, “inactive”; under `Cc1cc(/C=N/n2cnnc2)c(C)n1-c1ccc2ncccc2c1`, “inactive”. For `Cc1nn(C)cc1C(=O)c1ccccc1` the value was “inactive”; for `Cc1cccc([C@@H]2[C@@H]3C(=O)N(Cc4ccccc4)C(=O)[C@@H]3[C@]3(Cc4ccc(Cl)cc4)C(=O)N(c4cccc(Cl)c4)C(=O)N23)c1`, “inactive”; for `C=CCNC(=O)C1CC2c3ccccc3C1c1ccccc12` (configuration not stated), “inactive”. For `COc1ccc(S(=O)(=O)Nc2ccc3oc(C)c(C(C)=O)c3c2)cc1` the value was “inactive”; for `CC(=O)c1c(C)oc2ccc(NS(=O)(=O)c3ccc(C(=O)O)cc3)cc12`, “active”. For the compound `CC(=O)c1c(C)oc2ccc(NS(=O)(=O)c3ccccc3)cc12`, the outcome was inactive.

Turning to `COc1ccccc1CNC(=O)COn1nnc2ccc(S(=O)(=O)N3CCOCC3)cc21`, the compound was called inactive. For the compound `CCc1cccc(NC(=O)COC(=O)C2CCN(c3ccc(C(F)(F)F)cn3)CC2)c1`, the outcome was inactive. Under `O=C(NCC(c1cccs1)N1CCOCC1)c1cc(Cl)ccc1[N+](=O)[O-]` (configuration not stated) stands “inactive”; under `Cc1ccc(S(=O)(=O)N2CCC(C(=O)NCCC3=CCCCC3)CC2)cc1C`, “inactive”; under `O=C(CCC(=O)c1cccs1)Nc1nc2ccccc2s1`, “inactive”. Take `CC12CCC(=O)N1C(C(=O)Nc1ccc(F)c(F)c1F)CS2` (configuration not stated): the outcome was inactive. On to `COc1cc2ccccc2cc1C(=O)N1CCOCC1`, for which the compound was called inactive. For the compound `COc1ccc(S(=O)(=O)NCc2cccnc2)cc1NC(=O)c1ccc(C)cc1`, the outcome was inactive.

For the compound `COc1ccc(/C=N/NC(=O)c2ccc(Cl)cc2)cc1COC(C)=O`, the result was active. Under `COc1cccc(OCc2cc(/C=N/NC(=O)c3nc(Cl)c(Cl)c(N)c3Cl)ccc2OC)c1` stands “inactive”; under `COc1ccc(/C=N/NC(=O)c2ccccc2)cc1OS(=O)(=O)c1ccccc1`, “inactive”.

Consider `CCOC(=O)N1CCN(C(=O)c2ccccc2SCC(=O)NCC2CCCCC2)CC1`, for which the compound was called inactive.

`COc1ccccc1C(CNC(=O)c1cccc(NS(=O)(=O)c2ccc(Br)cc2)c1)N(C)C` (configuration not stated): the outcome was inactive. Under `CCOc1ccc(CCNC(=O)CN2C(=O)NC3(CCc4ccccc43)C2=O)cc1OCC` (configuration not stated) stands “inactive”.

Turning to `COc1ccccc1NC(=O)C(C)OC(=O)c1ccc(-n2cnnn2)cc1` (configuration not stated), the compound was classed as inactive. Under `COc1ccc(C(=NN)c2ccc(OC)cc2)cc1` stands “inactive”; under `CCCCn1c(N)c(N(Cc2ccccc2OC)C(=O)COc2cc(C)ccc2Cl)c(=O)[nH]c1=O`, “inactive”. As for `COc1ccc(NC(=O)CN(C)C(=O)c2n[nH]c3ccccc23)cc1`, the call was inactive. On to `CCN(CC)c1ccc(S(=O)(=O)N2CCCCC2)cc1NC(=O)C1=COCCO1`, for which the compound was called inactive. For `CCCCn1c(N)c(N(CC(C)C)C(=O)c2cnc(C)cn2)c(=O)[nH]c1=O` the value was “inactive”; for `Cc1cccc(N(Cc2ccccc2)C(=O)c2cc(S(=O)(=O)N3CCOCC3)ccc2F)c1`, “inactive”; for `Cc1ccc(C)c(NC(=O)COC(=O)Cn2c(C)csc2=O)c1`, “inactive”.

Take `COc1ccc(-c2ccc3nnc(SCC(=O)Nc4ccc(NC(C)=O)cc4)n3n2)cc1`: the call was inactive.

Turning to `COc1ccc(C2=NN(C(=O)c3cccnc3)C(c3ccccc3)C2)cc1` (configuration not stated), the compound was called inactive. For `COc1ccc(C2CC(c3ccc([N+](=O)[O-])cc3)=NN2C(C)=O)cc1` (configuration not stated) the value was “inactive”; for `COc1ccc(C2CC(c3ccccc3)=NN2C(=O)c2ccc(Cl)c([N+](=O)[O-])c2)cc1` (configuration not stated), “active”. Turning to `COc1ccc(S(=O)(=O)NCC(c2ccco2)N2CCOCC2)cc1` (configuration not stated), the result was inactive. For `CCn1cc(C(=O)NCCO)c(=O)c2cc(F)c(N3CCN(C)CC3)cc21` the value was “active”; for `CN1CCN(c2cc3c(cc2F)c(=O)c(C(=O)O)cn3CCF)CC1`, “inactive”; for `CCCCNC(=O)c1cn(CC)c2cc(N3CCN(C(=O)c4ccco4)CC3)c(F)cc2c1=O`, “inactive”. Take `COc1ccc(NC(=O)CSc2nnc(Cc3ccccc3)c(=O)n2N)cc1`: the compound was classed as inactive.

In the case of `Cc1cc(C)c(S(=O)(=O)NCC(c2ccc3c(c2)OCO3)N2CCOCC2)c(C)c1` (configuration not stated), the compound was classed as inactive. Under `COc1ccccc1N(C)S(=O)(=O)c1ccc(Cl)c(C(=O)Nc2ccncc2)c1` stands “inactive”; under `COCCNc1nc(N)c([N+](=O)[O-])c(N2CCCCCC2)n1`, “active”; under `Nc1nc(NCC(=O)O)nc(N2CCCCCC2)c1[N+](=O)[O-]`, “inactive”. For `COCCNc1nc(N)c([N+](=O)[O-])c(NCCO)n1` the value was “inactive”. For `O=C(NCC1(N2CCCCC2)CCCCC1)c1ccc(NS(=O)(=O)c2ccc(F)cc2)cc1` the value was “inactive”. Consider `COc1ccc2oc(C(=O)N(CC(C)C)C3CCS(=O)(=O)C3)c(C)c2c1` (configuration not stated), for which the outcome was inactive. Turning to `COc1ccc(S(=O)(=O)N2CCCCCC2)cc1C(=O)N(C)Cc1cccc(OC)c1OC`, the call was inactive. `Cc1noc(C)c1CSCC(=O)Nc1ccc(Br)cc1Cl`: the call was inactive. For `COC(C/C=C/C(=O)[C@@H](C)OCc1ccccc1)OC` the value was “inactive”; for `COC(C[C@@H]1O[C@@H]1C(=O)[C@H](C)OCc1ccccc1)OC`, “inactive”. Under `COC(C[C@@H]1O[C@@H]1C(=O)[C@@H](C)OCc1ccccc1)OC` stands “active”; under `COc1ccc(/C=N/NC(=O)c2cc(-c3cccc(C)c3)nc3ccccc23)cc1O`, “inactive”; under `CCOC(=O)C1CCN(C(=O)COC(=O)C2CCN(S(=O)(=O)c3ccc4c(c3)OCCO4)CC2)CC1`, “inactive”. For `O=C(c1cc(-c2ccc(Cl)s2)nc2ccccc12)N1CCOCC1`, the compound was called inactive. For `Cc1cc(C)c2nc(-c3ccco3)cc(C(=O)O)c2c1` the value was “active”; for `O=C(Nc1cccc(F)c1)c1cc(-c2ccco2)nc2ccccc12`, “inactive”. For `CN(C(=O)COC(=O)c1cc(-c2ccco2)nc2ccccc12)C1CCS(=O)(=O)C1` (configuration not stated), the compound was called inactive.

On to `CCCCC(=O)NNC(=S)NC(=O)C(c1ccccc1)c1ccccc1`, for which the compound was called inactive. For `CC(C)C(=O)NC(=S)Nc1ccccc1F` the value was “inactive”; for `CC(C)C(=O)Nc1cccc(NC(=S)NC(=O)C(c2ccccc2)c2ccccc2)c1`, “active”. For `CS(=O)(=O)c1ccc(C(=O)OCC(=O)NNC(=O)COc2ccc(Cl)cc2)cc1` the value was “inactive”. Under `CCC(=O)c1ccc(OCC(=O)OCC(=O)NC2CCCCCC2)cc1` stands “inactive”; under `Cc1nc2ccccn2c(=O)c1NC(=O)c1cccs1`, “inactive”. For `COc1ccccc1C(=O)Nc1ccccc1C(=O)Nc1ccccc1`, the outcome was inactive.

As to `COc1ccccc1C(=O)Nc1ccc(Nc2ccccc2)cc1`, the result was inactive. Under `COc1ccccc1C(=O)NNC(=O)c1ccc(NC(=O)c2ccccc2)cc1` stands “active”. Regarding `Cc1nc2ccccc2c(=O)n1-c1ccc(F)c(NC(=O)c2cccs2)c1`, the compound was called inactive. Under `Cc1cc(C)c(S(=O)(=O)N2CCCC2CNC(=O)c2ccc3c(c2)OCO3)c(C)c1` (configuration not stated) stands “inactive”; under `COC(=O)N/N=C/c1c[n+]([O-])c2ccccc2[n+]1[O-]`, “inactive”; under `NS(=O)(=O)c1cc(C(=O)OCC(=O)NNC(=O)c2ccccc2)ccc1Cl`, “inactive”. Under `CCN(CC(=O)Nc1ccccc1C(F)(F)F)C(=O)CSCc1c(C)noc1C` stands “inactive”; under `COc1ccc2nc(N3CCN(C(=O)c4ccc([N+](=O)[O-])o4)CC3)sc2c1`, “inactive”. Under `CC(=O)c1ccc(S(=O)(=O)Nc2ccc(-c3ccc4nncn4n3)cc2)cc1` stands “inactive”. With `COC(=O)C1CCN(C(=O)NC2CC(=O)N(c3ccc4c(c3)OCCO4)C2)CC1` (configuration not stated), the compound was classed as inactive. Under `Cc1cc(Br)ccc1NC(=O)c1sc2ncn(CC(=O)N3CCN(c4ccccn4)CC3)c(=O)c2c1C` stands “inactive”; under `O=C(CN1CCN(c2ccccn2)CC1)Nc1ccc(Br)cc1`, “inactive”; under `Cc1cc(Br)ccc1NC(=O)c1cnc(N2CCN(c3ccccn3)CC2)c2ccccc12`, “active”.
